Laboratory results taken from the supplement of paper PMC10849652.
Of roughly 7,900 targets only a part is listed; those with a hit were picked by preference. About 0.6% of all pairs of compound and target were hits.

Key:
Test in all cases: log2 fold change, soluble protein after heating vs DMSO (PISA); higher = thermal stabilisation; K562 cells, 10 uM, 30 min; active = over 0.2 and 3.5 SD of the protein, either way, in both replicates (recomputed)
[1] = compound: CC[C@@H]1C(=O)N(C)c2cnc(Nc3ccc(C(=O)NC4CCN(C)CC4)cc3OC)nc2N1C1CCCC1
How it was run: (§1)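 Soluble protein was quantified by TMTpro 16plex LC-MS/MS after channel sums were equalised. It was obtained as the supernatant after 21,000xg for 90 min from pooled aliquots of K562 cells (2×10^6 cells/mL, 10 μM compound, 30 min) heated for 3 min across 48°C-58°C and extracted in PBS with 0.5% NP-40 at 4°C. Thermal stability values are relative to control samples and come from duplicates. They are given as log2 fold changes.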

[2] = compound: CC[C@H](C)N1C=C(C2=C(C=C(C=C21)C3=CN=C(C=C3)N4CCNCC4)C(=O)NCC5=C(C=C(NC5=O)C)C)C
How it was run: as §1

epoxomicin = compound: CC[C@H](C)[C@@H](C(=O)N[C@@H]([C@@H](C)O)C(=O)N[C@@H](CC(C)C)C(=O)[C@]1(CO1)C)NC(=O)[C@H]([C@@H](C)CC)N(C)C(=O)C [epoxomicin]
How it was run: as §1

[3] = compound: CN(C)CC(=O)Nc1ccc2[nH]c(=O)c3ccccc3c2c1
How it was run: as §1

rosiglitazone = compound: CN(CCOC1=CC=C(C=C1)C[C@H]2C(=O)NC(=O)S2)C3=CC=CC=N3 (racemic) [rosiglitazone]
How it was run: as §1

[4] = compound: CN1C2=C(C3=C1C(=O)N(N=C3)CC4=CC(=CC=C4)N)SC(=C2)S(=O)C
How it was run: as §1

saracatinib = compound: CN1CCN(CCOc2cc(OC3CCOCC3)c3c(Nc4c(Cl)ccc5c4OCO5)ncnc3c2)CC1 [saracatinib]
How it was run: as §1

alvocidib = compound: CN1CC[C@H](c2c(O)cc(O)c3c(=O)cc(-c4ccccc4Cl)oc23)[C@H](O)C1 [alvocidib]
How it was run: as §1

Tubastatin A = compound: CN1CCc2c(c3ccccc3n2Cc2ccc(C(=O)NO)cc2)C1 [Tubastatin A]
How it was run: as §1

defactinib = compound: CNC(=O)c1ccc(Nc2ncc(C(F)(F)F)c(NCc3nccnc3N(C)S(C)(=O)=O)n2)cc1 [defactinib]
How it was run: as §1

rucaparib = compound: CNCc1ccc(-c2[nH]c3cc(F)cc4c3c2CCNC4=O)cc1 [rucaparib]
How it was run: as §1

[5] = compound: CNc1nc(-c2ccc3c(N)n[nH]c3c2)cc(N2C[C@@H](C(=O)NC3CCCCC3)CC[C@H]2C)n1
How it was run: as §1

encorafenib = compound: COC(=O)N[C@@H](C)CNc1nccc(-c2cn(C(C)C)nc2-c2cc(Cl)cc(NS(C)(=O)=O)c2F)n1 [encorafenib]
How it was run: as §1

[6] = compound: COC(=O)[C@H](CCSC)NC(=O)C1=C(C=C(C=C1)NC[C@H](CS)N)C2=CC=CC=C2
How it was run: as §1

[7] = compound: CCn1c(C(=O)N(C2CC2)C2CC2)cc2c3c(ncn3C)c(Nc3cc(C)n(C)n3)nc21
How it was run: as §1

[8] = compound: CNC(=O)C1=CC=CC=C1NC2=NC(=NC=C2Cl)NC3=C(C=C(C=C3)N4CCOCC4)OC
How it was run: as §1

[9] = compound: CCn1cc(-c2ccnc3[nH]c(-c4cccc(CN(C)C)c4)cc23)c(-c2ccc(NC(=O)N(C)C)cc2)n1
How it was run: as §1

[10] = compound: CN1CCC(CNc2ccc3ncc(-c4cccc(OC(F)(F)F)c4)n3n2)CC1
How it was run: as §1

sotrastaurin = compound: CN1CCN(c2nc(C3=C(c4c[nH]c5ccccc45)C(=O)NC3=O)c3ccccc3n2)CC1 [sotrastaurin]
How it was run: as §1

volasertib = compound: CC[C@@H]1C(=O)N(C)c2cnc(Nc3ccc(C(=O)N[C@H]4CC[C@H](N5CCN(CC6CC6)CC5)CC4)cc3OC)nc2N1C(C)C [volasertib]
How it was run: as §1

Measured: log2 fold change

CLINT1 (UniProt Q14677)
Chain of UniProt Q14677 (Q14677 whole entry, looked up): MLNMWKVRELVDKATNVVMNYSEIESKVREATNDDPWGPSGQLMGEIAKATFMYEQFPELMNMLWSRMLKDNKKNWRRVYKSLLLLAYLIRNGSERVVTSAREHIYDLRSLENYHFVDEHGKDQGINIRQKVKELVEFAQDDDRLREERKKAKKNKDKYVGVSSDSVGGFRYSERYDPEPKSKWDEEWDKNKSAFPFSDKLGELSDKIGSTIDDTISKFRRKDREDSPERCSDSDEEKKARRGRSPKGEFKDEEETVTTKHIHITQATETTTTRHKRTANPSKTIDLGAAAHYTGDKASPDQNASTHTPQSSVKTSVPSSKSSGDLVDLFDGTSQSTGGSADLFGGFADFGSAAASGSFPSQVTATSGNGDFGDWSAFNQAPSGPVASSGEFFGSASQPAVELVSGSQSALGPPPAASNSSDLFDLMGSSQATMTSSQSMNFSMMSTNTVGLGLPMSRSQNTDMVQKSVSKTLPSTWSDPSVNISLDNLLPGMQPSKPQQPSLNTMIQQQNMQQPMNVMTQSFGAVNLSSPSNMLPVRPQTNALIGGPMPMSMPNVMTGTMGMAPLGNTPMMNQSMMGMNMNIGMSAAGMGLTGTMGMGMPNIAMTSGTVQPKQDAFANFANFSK
inactive: [1] -0.022 | [2] 0.021 | epoxomicin -0.035 | [3] -0.075 | rosiglitazone 0.003 | [4] -0.218 | saracatinib -0.003 | alvocidib -0.112 | Tubastatin A -0.029 | defactinib -0.002 | rucaparib 0.128 | [5] -0.062 | encorafenib -0.045 | [6] 0.036

CPNE5 (UniProt Q9HCH3)
Chain of UniProt Q9HCH3 (Q9HCH3 whole entry, looked up): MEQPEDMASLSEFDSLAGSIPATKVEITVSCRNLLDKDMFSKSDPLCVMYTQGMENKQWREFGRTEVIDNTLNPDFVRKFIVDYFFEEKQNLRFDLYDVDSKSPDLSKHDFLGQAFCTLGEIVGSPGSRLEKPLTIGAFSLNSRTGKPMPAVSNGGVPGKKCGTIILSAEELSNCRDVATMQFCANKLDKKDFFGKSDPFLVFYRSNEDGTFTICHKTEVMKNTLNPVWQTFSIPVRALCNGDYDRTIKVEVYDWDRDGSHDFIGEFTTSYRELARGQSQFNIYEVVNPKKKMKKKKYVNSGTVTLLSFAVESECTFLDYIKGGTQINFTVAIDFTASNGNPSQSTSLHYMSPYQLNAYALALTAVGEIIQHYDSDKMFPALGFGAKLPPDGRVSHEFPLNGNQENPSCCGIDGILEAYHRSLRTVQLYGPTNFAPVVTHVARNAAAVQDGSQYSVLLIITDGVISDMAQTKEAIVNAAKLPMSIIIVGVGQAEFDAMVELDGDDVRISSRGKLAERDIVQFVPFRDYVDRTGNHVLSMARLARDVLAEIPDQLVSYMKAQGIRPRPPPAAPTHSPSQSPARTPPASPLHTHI
inactive: [7] 0.132 | alvocidib 0.134 | Tubastatin A 0.082 | [8] 0.049

CREB3L2 (UniProt Q70SY1)
Chain of UniProt Q70SY1 (Q70SY1 whole entry, looked up): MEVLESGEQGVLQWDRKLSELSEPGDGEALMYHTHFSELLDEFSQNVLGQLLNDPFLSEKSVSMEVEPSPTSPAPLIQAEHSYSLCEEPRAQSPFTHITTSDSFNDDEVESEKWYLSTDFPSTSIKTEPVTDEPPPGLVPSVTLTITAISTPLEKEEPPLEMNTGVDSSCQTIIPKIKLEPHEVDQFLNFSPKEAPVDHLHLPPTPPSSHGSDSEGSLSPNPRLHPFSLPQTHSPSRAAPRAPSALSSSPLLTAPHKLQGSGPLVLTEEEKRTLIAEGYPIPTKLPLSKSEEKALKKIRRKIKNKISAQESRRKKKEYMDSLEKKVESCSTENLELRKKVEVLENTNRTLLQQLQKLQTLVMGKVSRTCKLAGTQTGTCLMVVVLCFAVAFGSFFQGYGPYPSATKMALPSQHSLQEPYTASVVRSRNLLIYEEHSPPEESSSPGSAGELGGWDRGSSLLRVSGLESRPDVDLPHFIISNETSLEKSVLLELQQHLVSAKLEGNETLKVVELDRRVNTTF
inactive: [2] 0.067 | epoxomicin 0.035 | [7] -0.125 | [3] 0.069 | rosiglitazone -0.031 | alvocidib -0.242 | Tubastatin A 0.282 | [8] -0.19 | defactinib -0.039 | [6] -0.172

CRMP1 isoform 2 (UniProt Q14194)
Chain of UniProt Q14194 (Q14194 whole entry, looked up): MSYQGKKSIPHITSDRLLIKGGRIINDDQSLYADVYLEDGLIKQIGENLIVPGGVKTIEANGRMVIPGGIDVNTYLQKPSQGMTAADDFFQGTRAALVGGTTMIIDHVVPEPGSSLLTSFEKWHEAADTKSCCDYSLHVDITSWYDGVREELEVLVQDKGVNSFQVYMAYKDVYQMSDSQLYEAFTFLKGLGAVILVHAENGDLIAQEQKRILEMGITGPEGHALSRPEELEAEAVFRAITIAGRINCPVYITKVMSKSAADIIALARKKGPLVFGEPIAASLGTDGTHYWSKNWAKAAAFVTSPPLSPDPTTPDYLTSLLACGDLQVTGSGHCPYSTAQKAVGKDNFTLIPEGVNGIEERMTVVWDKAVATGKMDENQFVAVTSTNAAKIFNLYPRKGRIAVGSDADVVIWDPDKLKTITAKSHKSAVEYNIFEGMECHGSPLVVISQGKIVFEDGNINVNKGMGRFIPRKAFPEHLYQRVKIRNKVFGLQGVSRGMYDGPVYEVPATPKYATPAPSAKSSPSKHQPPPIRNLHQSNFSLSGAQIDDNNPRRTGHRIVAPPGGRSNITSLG
inactive: [2] 0.2 | [7] -0.303 | [9] -0.198 | [3] -0.072 | rosiglitazone 0.047 | [4] -0.25 | [10] 0.038 | saracatinib -0.059 | sotrastaurin 0.107 | alvocidib -0.052 | Tubastatin A 0.025 | [8] 0.024 | defactinib -0.149 | [5] -0.041 | [6] 0.025

CDKN1B (UniProt P46527)
Chain of UniProt P46527 (P46527 whole entry, looked up): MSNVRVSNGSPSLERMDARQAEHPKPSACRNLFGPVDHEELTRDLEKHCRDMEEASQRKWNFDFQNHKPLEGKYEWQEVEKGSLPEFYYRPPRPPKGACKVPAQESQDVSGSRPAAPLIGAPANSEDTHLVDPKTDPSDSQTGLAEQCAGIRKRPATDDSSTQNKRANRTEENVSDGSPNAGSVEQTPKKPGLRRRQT
inactive: volasertib 0.028 | [2] -0.083 | epoxomicin 0.393 | [7] -0.034 | [9] 0.036 | [3] 0.025 | rosiglitazone 0.067 | [4] 0.06 | [10] 0.073 | saracatinib 0.29 | sotrastaurin 0.129 | alvocidib 0.256 | [8] -0.247 | defactinib 0.163 | [5] -0.298 | [6] 0.028

CCNL1 (UniProt Q9UK58)
inactive: [7] -0.078 | [8] -0.179

CLN5 (UniProt O75503)
Chain of UniProt O75503 (O75503 whole entry, looked up): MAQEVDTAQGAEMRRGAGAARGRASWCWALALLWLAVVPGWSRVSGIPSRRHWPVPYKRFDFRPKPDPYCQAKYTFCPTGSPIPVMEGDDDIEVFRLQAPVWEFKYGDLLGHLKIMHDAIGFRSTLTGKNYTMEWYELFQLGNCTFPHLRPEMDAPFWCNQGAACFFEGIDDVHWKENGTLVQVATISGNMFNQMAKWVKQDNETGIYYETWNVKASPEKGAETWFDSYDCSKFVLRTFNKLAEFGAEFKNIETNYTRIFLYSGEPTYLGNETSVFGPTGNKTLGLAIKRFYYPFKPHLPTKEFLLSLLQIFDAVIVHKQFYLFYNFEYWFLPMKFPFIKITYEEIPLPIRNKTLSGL
active: volasertib -1.25 | [10] -0.834
inactive: [2] -0.001 | epoxomicin 0.014 | [7] 0.416 | [9] -0.183 | rosiglitazone -0.025 | [4] 0.139 | saracatinib -0.283 | sotrastaurin -0.008 | alvocidib 0.01 | Tubastatin A 0.079 | [8] 0.032 | [5] -0.715

CSNK1A1 isoform 3 (UniProt P48729)
inactive: volasertib -0.224 | rosiglitazone -0.005

CDK2AP2 (UniProt O75956)
Chain of UniProt O75956 (O75956 whole entry, looked up): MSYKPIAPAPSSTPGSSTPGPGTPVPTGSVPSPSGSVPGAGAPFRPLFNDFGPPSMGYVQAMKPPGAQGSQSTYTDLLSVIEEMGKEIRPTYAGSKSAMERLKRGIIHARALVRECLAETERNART
inactive: [1] 0.078 | [2] -0.04 | epoxomicin 0.137 | [7] 0.074 | rosiglitazone -0.002 | alvocidib -0.048 | [8] -0.092 | rucaparib 0.134 | encorafenib -0.038

CARD9 (UniProt Q9H257)
inactive: [7] -0.103 | [8] 0.388

COX17 (UniProt Q14061)
Chain of UniProt Q14061 (Q14061 whole entry, looked up): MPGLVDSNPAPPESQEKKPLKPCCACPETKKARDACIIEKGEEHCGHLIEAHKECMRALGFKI
inactive: [2] 0.044 | epoxomicin 0.504 | [7] -0.097 | [9] -0.154 | [3] -0.051 | [4] -0.146 | [10] 0.055 | saracatinib -0.092 | sotrastaurin -0.023 | alvocidib -0.101 | Tubastatin A -0.113 | [8] -0.008 | defactinib -0.072 | [5] 0.023 | [6] 0.147

CAV2 (UniProt P51636)
Chain of UniProt P51636 (P51636 whole entry, looked up): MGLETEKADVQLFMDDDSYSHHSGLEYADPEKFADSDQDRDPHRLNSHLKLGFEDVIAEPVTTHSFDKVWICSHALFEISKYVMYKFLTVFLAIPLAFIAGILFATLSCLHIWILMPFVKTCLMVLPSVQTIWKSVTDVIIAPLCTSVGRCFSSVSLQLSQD
inactive: volasertib -0.098 | [2] -0.032 | [7] -0.059 | [9] -0.036 | rosiglitazone -0.076 | [4] 0.01 | [10] 0.074 | saracatinib -0.006 | sotrastaurin 0.045 | Tubastatin A 0.159 | [8] -0.019 | [5] 0.013

CHST10 (UniProt O43529)
Chain of UniProt O43529 (O43529 whole entry, looked up): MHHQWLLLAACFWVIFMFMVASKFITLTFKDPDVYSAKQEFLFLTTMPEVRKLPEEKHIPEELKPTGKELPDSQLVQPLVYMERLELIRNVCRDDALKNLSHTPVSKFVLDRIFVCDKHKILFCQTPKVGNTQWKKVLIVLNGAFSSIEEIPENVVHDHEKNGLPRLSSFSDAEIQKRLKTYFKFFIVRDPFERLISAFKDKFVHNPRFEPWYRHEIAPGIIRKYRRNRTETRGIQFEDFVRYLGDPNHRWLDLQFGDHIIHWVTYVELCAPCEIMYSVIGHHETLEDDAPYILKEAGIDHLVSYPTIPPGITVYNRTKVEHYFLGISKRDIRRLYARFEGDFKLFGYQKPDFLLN
inactive: volasertib -0.146 | [2] 0.002 | epoxomicin -0.019 | [7] -0.043 | [9] -0.021 | rosiglitazone 0.081 | [10] -0.108 | sotrastaurin -0.01 | alvocidib -0.106 | Tubastatin A -0.037 | [8] 0.035

CCNDBP1 (UniProt O95273)
Chain of UniProt O95273 (O95273 whole entry, looked up): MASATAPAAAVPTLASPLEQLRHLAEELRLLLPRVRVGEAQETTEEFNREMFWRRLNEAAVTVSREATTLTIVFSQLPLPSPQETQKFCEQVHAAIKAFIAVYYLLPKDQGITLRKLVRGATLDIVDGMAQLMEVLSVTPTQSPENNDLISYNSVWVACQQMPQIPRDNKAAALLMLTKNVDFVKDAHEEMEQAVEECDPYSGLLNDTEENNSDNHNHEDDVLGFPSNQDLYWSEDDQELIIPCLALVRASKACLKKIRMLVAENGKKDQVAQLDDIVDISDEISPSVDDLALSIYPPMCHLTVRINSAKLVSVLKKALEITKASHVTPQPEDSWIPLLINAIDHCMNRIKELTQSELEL
inactive: [1] 0.088 | [2] 0.133 | [7] -0.045 | [9] -0.036 | [3] -0.094 | rosiglitazone 0.032 | [4] 0.013 | [10] -0.048 | saracatinib 0.078 | sotrastaurin -0.209 | alvocidib -0.007 | Tubastatin A 0.001 | [8] 0.115 | defactinib -0.107 | rucaparib -0.002 | [5] -0.04 | encorafenib 0.062 | [6] -0.027

CASP7 isoform 3 (UniProt P55210)
Chain of UniProt P55210 (P55210 whole entry, looked up): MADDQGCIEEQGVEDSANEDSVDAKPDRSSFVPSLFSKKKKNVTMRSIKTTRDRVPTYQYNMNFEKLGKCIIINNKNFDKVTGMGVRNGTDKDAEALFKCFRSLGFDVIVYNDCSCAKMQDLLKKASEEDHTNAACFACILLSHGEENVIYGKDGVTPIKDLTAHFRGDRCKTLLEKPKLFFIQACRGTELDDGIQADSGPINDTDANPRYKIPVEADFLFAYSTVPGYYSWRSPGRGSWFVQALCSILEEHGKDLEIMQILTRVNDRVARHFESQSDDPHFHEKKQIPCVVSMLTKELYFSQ
inactive: [1] 0.014 | [2] 0.017 | epoxomicin 0.222 | [7] -0.001 | [9] -0.569 | rosiglitazone 0.259 | [4] 0.032 | [10] -0.697 | saracatinib 0.185 | [8] 0.151 | rucaparib -0.013 | [5] 0.254 | encorafenib 0.014

CRTC1 isoform 2 (UniProt Q6UUV9)
Chain of UniProt Q6UUV9 (Q6UUV9 whole entry, looked up): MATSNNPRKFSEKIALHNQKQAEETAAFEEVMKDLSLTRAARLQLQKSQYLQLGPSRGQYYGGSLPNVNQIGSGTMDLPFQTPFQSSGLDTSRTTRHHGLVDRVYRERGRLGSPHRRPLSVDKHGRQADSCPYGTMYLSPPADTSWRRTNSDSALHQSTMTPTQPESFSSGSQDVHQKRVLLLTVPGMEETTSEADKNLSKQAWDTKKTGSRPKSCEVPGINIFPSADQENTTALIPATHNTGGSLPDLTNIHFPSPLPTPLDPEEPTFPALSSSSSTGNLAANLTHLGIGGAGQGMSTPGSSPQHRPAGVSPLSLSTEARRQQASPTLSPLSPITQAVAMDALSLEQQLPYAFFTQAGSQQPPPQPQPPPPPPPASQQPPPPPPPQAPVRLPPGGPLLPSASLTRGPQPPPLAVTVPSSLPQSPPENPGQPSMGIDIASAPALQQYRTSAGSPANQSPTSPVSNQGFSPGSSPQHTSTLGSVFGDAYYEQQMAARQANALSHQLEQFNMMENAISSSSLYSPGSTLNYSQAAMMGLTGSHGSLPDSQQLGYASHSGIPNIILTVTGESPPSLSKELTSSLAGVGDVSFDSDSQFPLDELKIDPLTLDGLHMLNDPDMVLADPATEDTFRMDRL
inactive: volasertib 0.211 | epoxomicin -0.062 | [7] -0.164 | [9] 0.034 | [3] -0.069 | rosiglitazone 0.065 | [4] -0.153 | [10] 0.101 | saracatinib -0.026 | sotrastaurin 0.011 | Tubastatin A -0.009 | [8] -0.101 | defactinib -0.021 | [5] -0.062 | [6] 0.009
